The entries come from a sample that favours hits as a whole.
IDH1 R132H inh – qHTS for Inhibitors of mutant isocitrate dehydrogenase 1 (IDH1): qHTS | Potency, µM (titrated, usually from 76.6 µM), hits mostly inhibitors | 390,000 compounds, 0.093% hits | Isocitrate dehydrogenase [NADP] cytoplasmic (Homo sapiens), O75874 | IDH1-R132H enzyme, NADPH consumption, diaphorase/resazurin fluorescence; note: nearly all actives have a fitted effect of over 65% in size
Target sequence (O75874 whole entry R132H, stated change not applied): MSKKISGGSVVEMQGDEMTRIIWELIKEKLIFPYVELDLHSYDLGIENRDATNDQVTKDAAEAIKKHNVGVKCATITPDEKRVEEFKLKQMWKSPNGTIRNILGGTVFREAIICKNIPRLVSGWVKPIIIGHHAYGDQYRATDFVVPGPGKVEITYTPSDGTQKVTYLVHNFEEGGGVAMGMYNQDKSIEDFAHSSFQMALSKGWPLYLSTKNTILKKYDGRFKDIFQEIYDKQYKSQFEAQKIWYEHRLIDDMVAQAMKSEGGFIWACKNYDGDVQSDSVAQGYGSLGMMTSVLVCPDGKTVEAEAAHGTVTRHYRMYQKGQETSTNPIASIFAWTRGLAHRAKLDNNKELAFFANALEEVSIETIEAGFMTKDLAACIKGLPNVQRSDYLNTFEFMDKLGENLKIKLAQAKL
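IDH1-R132H (0.5 ug/mL) preincubated 30 min with compound, then NADPH (0.016 mM) and alpha-KG (2 mM) added; 80 min at RT, pH 7.5. Remaining NADPH coupled via diaphorase/resazurin to fluorescence (540/590 nm); concentration-response curves normalized to no-enzyme control.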
LDHA inh – qHTS assay for inhibitors of human lactate dehydrogenase. 480,000 compounds, 0.15% hits. purified LDHA, NADH/diaphorase-resazurin fluorescence; stronger effect = lower value. activity change, % (values are at about 110 or 230 µM). L-lactate dehydrogenase A chain (Homo sapiens), P00338; in the data active = activity change below about -30%; inconclusive = mostly about -25% to -30%
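Remaining NADH was detected by diaphorase (0.133 mg/mL) converting 37 µM resazurin to fluorescent resorufin, read at 0 and 20 minutes. The preceding 5-minute room-temperature reaction used 2 nM LDHA, 0.2 mM sodium pyruvate and 0.06 mM NADH at pH 7.4.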
RGS4 inh – Inhibitors of Regulator of G Protein Signaling (RGS) 4: qHTS. Regulator of G-protein signaling 4 (Homo sapiens), P49798. Transcreener GDP fluorescence polarization, RGS4-accelerated GTP hydrolysis. Potency, µM (highest dose often 114 µM), actives largely listed as inhibitors. 390,000 compounds, 0.039% hits. AID 504845, 2011; note: nearly all actives have a fitted effect of over 75% in size
Target sequence (P49798 whole entry, looked up): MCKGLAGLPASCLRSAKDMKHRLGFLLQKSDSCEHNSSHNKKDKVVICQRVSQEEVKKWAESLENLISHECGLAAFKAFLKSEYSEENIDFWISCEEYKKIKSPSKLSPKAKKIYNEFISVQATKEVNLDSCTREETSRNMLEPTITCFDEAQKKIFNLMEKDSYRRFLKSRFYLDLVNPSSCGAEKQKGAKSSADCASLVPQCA
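MLSMR compounds (23 nl, pin-transferred) preincubated 10 min at room temperature with a 500nM (2x) first reagent, then RGS4 at 900nM (2x) plus Transcreener GDP mix added; fluorescence polarization (620/688 nm) read before and after 90 min at 30 °C.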
ClpP mod – qHTS Assay for Activators of ClpP; 340,000 compounds, 1.9% hits; ATP-dependent Clp protease proteolytic subunit (Bacillus subtilis (strain 168)), P80244; purified B. subtilis ClpP, FRET peptide cleavage, 20 min; Potency, µM (highest dose often 57.5 µM); active = well fitted falling curve with a large enough effect; inconclusive = small, poorly fitted or top-dose-only effect; inactive = no such curve, though single readings can be large or run the other way; note: the source files actives as falling curves though it sought activators and does not explain the sign; nearly all actives have a fitted effect of over 65% in size
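Buffer: 100 mM Tris/HCl pH8, 100 mM KCl, 0.05% low protease BSA, 2.5% glycerol, 0.01% Tween-20. ClpP 10 microg/mL final; 20 min RT; delta FRET normalized to ADEP and DMSO controls.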
Mito fusion yeast – qHTS Assay for Small Molecule Inhibitors of Mitochondrial Division or Activators of Mitochondrial Fusion | S. cerevisiae fusion-defective mutant growth rescue, CellTiterGlo 48 h | Potency, µM (highest dose often 46.1 µM), usual class: activators | 320,000 compounds, 0.23% hits; note: nearly all actives have a fitted effect of over 45% in size
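Temperature-sensitive fusion-defective S. cerevisiae (e.g. fzo1-1, mgm1-5) were grown with compound in YPEG medium (3% ethanol, 3% glycerol) for 48 hours at 37C. Growth rescue was measured as viability by CellTiterGlo luminescence after 10 minutes at ambient.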
S-ASM inh – Inhibitors of Secretory Acid Sphingomyelinase (S-ASM): qHTS. Sphingomyelin phosphodiesterase (Homo sapiens), P17405. placental ASM, HMU-PC fluorogenic substrate, 60 min. Potency, µM (series often up to 57.5 µM), hits mostly inhibitors. 340,000 compounds, 0.006% hits
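qHTS format. ASM enzyme prepared from human placenta hydrolyses the fluorogenic substrate HMU-PC0 (9 uM final) over 60 min at 37 °C after a 10 min compound preincubation.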
Numbers stand for hits; ! = not confirmed by another sample; [ ] = another dose, or the depositor's remark. Unless noted, calls come from the whole dose curve; as a rule, active = well fitted curve in the direction sought with a large enough effect; inconclusive = small, poorly fitted or top-dose-only effect, or another doubt; inactive = no such curve, though single readings can be large; an effect the other way counts as inactive or inconclusive.

For CCC1CCCCN1CCCNC(=O)c1ccc2c(=O)n(CCOC)c(=O)[nH]c2c1 (stereo not drawn) the results were IDH1 R132H inh inactive, LDHA inh inactive, RGS4 inh inactive, Mito fusion yeast inactive and S-ASM inh inactive.
`CCCOc1ccc(-c2nc(C#N)c(N3CCC(C(N)=O)CC3)o2)cc1` gave IDH1 R132H inh inactive, LDHA inh inactive, RGS4 inh inactive, ClpP mod 14.1µM, Mito fusion yeast inactive and S-ASM inh inactive.
CCc1ccc2oc(C(=O)N(Cc3cccs3)C3CCS(=O)(=O)C3)cc(=O)c2c1 (stereo not drawn) was read as LDHA inh inactive.
For CCOC(=O)c1ccc(N2CCN(c3ccccc3F)CC2)c(NC(=O)Nc2cccc(OC)c2)c1 the results were IDH1 R132H inh inactive, LDHA inh inactive, RGS4 inh inactive, ClpP mod 25µM, Mito fusion yeast inactive and S-ASM inh inactive.
Screening NC(=O)c1nn(CC(=O)Nc2ccccc2OC(F)(F)F)c(=O)c2ccccc12 returned LDHA inh inactive.
COc1ccccc1NCC(=O)c1ccc(Cl)cc1 was read as IDH1 R132H inh 46µM, LDHA inh inactive, RGS4 inh inactive, Mito fusion yeast inactive and S-ASM inh inactive.
Screening COc1ccc(-c2cn3c(n2)sc2cc(C(=O)NC4CCCCCC4)ccc23)cc1 returned IDH1 R132H inh inactive, LDHA inh inactive, RGS4 inh inactive and ClpP mod inactive.
Screening Cc1c(C)n(CC(O)CN2CCN(C)CC2)c2ccccc12 (stereo not drawn) returned IDH1 R132H inh inactive, LDHA inh inactive, RGS4 inh inactive, ClpP mod inactive, Mito fusion yeast inactive and S-ASM inh inactive.
CC(C)Sc1nc2c(c(=O)[nH]c(=O)n2C)n1Cc1ccccc1 was read as IDH1 R132H inh inactive, LDHA inh -30!, RGS4 inh inactive, ClpP mod inactive, Mito fusion yeast inactive and S-ASM inh inactive.
Screening O=C(c1ccccc1NS(=O)(=O)c1ccc(Br)s1)N1CCCC1 returned IDH1 R132H inh inactive, LDHA inh inactive, RGS4 inh inactive, ClpP mod 16µM, Mito fusion yeast inactive and S-ASM inh inactive.
`CCc1cccc(NC(=O)CSc2ncc(-c3ccc(F)cc3)o2)c1` gave LDHA inh inactive.
For COC(=O)c1ccc(/C=C/C(=O)c2cc(C)sc2C)cc1 the results were LDHA inh inactive.
For CC(C)C[C@H](NC(=O)OC(C)(C)C)C(=O)N/N=C/c1ccc2nccnc2c1 the results were IDH1 R132H inh inactive, LDHA inh inactive, RGS4 inh inactive, ClpP mod inactive, Mito fusion yeast inactive and S-ASM inh inactive.
CCCOC(=O)C1=C(C)Nc2nnnn2C1c1cc(Br)ccc1OCC (stereo not drawn) was read as LDHA inh -31.6.
N#Cc1c(-c2ccc3c(c2)OCO3)csc1N was read as IDH1 R132H inh inactive, LDHA inh inactive, RGS4 inh inactive, ClpP mod inactive, Mito fusion yeast inactive and S-ASM inh inactive.
For CCOC(=O)c1nn(-c2cccc(C)c2)c2nc(-c3ccccc3)c(C#N)c(=O)n12 the results were IDH1 R132H inh inactive, LDHA inh inactive, RGS4 inh inactive, ClpP mod 32µM, Mito fusion yeast inactive and S-ASM inh inactive.
For N#Cc1c(-c2ccccc2)cc(-c2ccccc2)nc1SCC(=O)NCC(=O)O the results were IDH1 R132H inh inactive, LDHA inh -102, RGS4 inh inactive, Mito fusion yeast inactive and S-ASM inh inactive.
`CCOC(=O)COc1ccc2c(c1)C(=O)CC1(CCN(C(C)=O)CC1)O2` gave IDH1 R132H inh inactive, LDHA inh inactive, RGS4 inh inactive, ClpP mod 28µM, Mito fusion yeast inactive and S-ASM inh inactive.
`C=CCSc1nnc(-c2cc3c(-c4ccccc4)nn(C)c3s2)n1C` gave IDH1 R132H inh inactive, LDHA inh inactive, RGS4 inh inactive, ClpP mod 28µM, Mito fusion yeast inactive and S-ASM inh inactive.
COc1ccc(CCN2CC(O)=C(c3nc(C)cs3)C2=N)cc1OC was read as IDH1 R132H inh inactive, LDHA inh inactive, RGS4 inh inactive, ClpP mod inactive, Mito fusion yeast inactive and S-ASM inh inactive.
Screening Cc1cnc(NC(=O)c2cc(F)ccc2F)s1 returned LDHA inh inactive.
`COc1ccc(CCN2CC(O)=C(c3nc4ccccc4c(=O)[nH]3)C2=N)cc1OC` gave IDH1 R132H inh inactive, LDHA inh inactive, RGS4 inh inactive, ClpP mod 22.4µM, Mito fusion yeast inactive and S-ASM inh inactive.
`COc1cc(CNCc2ccc(SC)cc2)cc(OC)c1` gave IDH1 R132H inh inactive, LDHA inh -31, RGS4 inh inactive, ClpP mod inactive, Mito fusion yeast inactive and S-ASM inh inactive.
For COc1cccc(N2CCN(C(=O)Cn3c(-c4cccs4)cc4ccccc43)CC2)c1 the results were IDH1 R132H inh inactive, LDHA inh inactive, RGS4 inh inactive and ClpP mod 16µM.
`c1ccc(-c2cc(-c3ccc(N4CCOCC4)cc3)nc3ccccc23)cc1` gave IDH1 R132H inh inactive, LDHA inh inactive, RGS4 inh inactive, ClpP mod inactive, Mito fusion yeast inconclusive and S-ASM inh inactive.
CCN(CC(=O)Nc1ccc2c(c1)OCCO2)CC(=O)Nc1ccccc1C(F)(F)F was read as IDH1 R132H inh inactive, LDHA inh -46, RGS4 inh inactive, ClpP mod inactive and S-ASM inh inactive.
`CCN(CC)CCCN(Cc1cc2cc3c(cc2[nH]c1=O)OCCO3)C(=O)Nc1ccccc1` gave IDH1 R132H inh inactive, LDHA inh inactive, RGS4 inh inactive, ClpP mod 20µM, Mito fusion yeast inactive and S-ASM inh inactive.
`CN=Cc1c(NC)nc2c(C)cccn2c1=O` gave IDH1 R132H inh inactive, LDHA inh inactive, RGS4 inh inactive, ClpP mod 40µM, Mito fusion yeast inactive and S-ASM inh inactive.
`c1ccc(CSc2ncnc3c2cnn3Cc2ccccc2)cc1` gave IDH1 R132H inh inactive, LDHA inh inactive, RGS4 inh inactive, ClpP mod inactive, Mito fusion yeast inactive and S-ASM inh inactive.
CCc1ccc(N2C(=O)c3ccc4c5c(ccc(c35)C2=O)CC4)cc1 was read as IDH1 R132H inh inactive, LDHA inh inactive, RGS4 inh inactive, ClpP mod 25µM, Mito fusion yeast inactive and S-ASM inh inactive.

High-throughput results (PubChem)
